Measured values: PubChem BioAssay
For some of these results: Potency and affinity values are given separately. Calls of active or inactive are those of the source. Unless noted, no rule for the calls is given here.

Assays:
[1] = antimalarial activity against Dd2 strain (AID 2302;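 active = growth inhibition above 50% at the single 2 µM test dose, taken to imply half-maximal potency below 2 µM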;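 also: 0% = DMSO untreated growth and 100% = chloroquine plus artemisinin killed control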); details: P. falciparum Dd2 in RBCs, LDH growth readout, 72 h; at 2 µM; active compounds read high
[2] = human hepatoma cell viability loss – ATP luminescence, cytotoxicity control for P. falciparum antimalarial project, primary screen (AID 2303;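 active = inhibition above 50%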;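 also: 0% = DMSO wells and 100% = digitonin-killed cells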); details: HepG2 viability, 24-48 h, at 10 µM, active compounds read high
[3] = target: L-lactate dehydrogenase (Plasmodium falciparum (isolate CDC / Honduras)) (UniProt Q27743); assay: PfLDH activity inhibition – cell lysate, 3D7 strain, counter-screen for P. falciparum growth inhibition project (AID 2304);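 also: 0% = vehicle and 100% = reference inhibitor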; details: P. falciparum 3D7 crude extract, LDH APAD/NBT absorbance; at 2 µM; active compounds read high
[4] = inhibition of 3D7 malaria parasite growth – strain 3D7 (AID 2306);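 also: 0% = DMSO wells and 100% = chloroquine plus artemisinin control wells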; details: P. falciparum 3D7 erythrocytic growth, LDH absorbance, 72 h; at 2 µM; active compounds read high
[5] = target: Calcium-dependent protein kinase 1 (Plasmodium falciparum (isolate 3D7)) (UniProt P62344); assay: PfCDPK1 kinase inhibitors, biochemical, TCAMS library (AID 1159585; cut-off not given, nearly all actives have IC50 up to about 0.98 µM;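 also: inhibitors leave more ATP so luminescence rises with inhibition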); details: recombinant PfCDPK1, Kinase-Glo ATP depletion luminescence
[6] = target: Plasmodium falciparum protein kinase 6 (PK6, PF3D7_1337100) (UniProt Q8IDW1); assay: PfPK6 kinase inhibitors, biochemical, TCAMS library (AID 1159586); details: recombinant PfPK6, Kinase-Glo ATP depletion luminescence
[7] = target: Protein kinase 7 (PK7), Plasmodium falciparum 3D7 (PF3D7_0213400) (UniProt Q7YTF7); assay: inhibition of Plasmodium PK7 catalytic activity – biochemical, TCAMS antimalarial set, Kinase-Glo luminescence (AID 1159587); details: recombinant PfPK7, Kinase-Glo ATP depletion luminescence
[8] = target: Calcium-dependent protein kinase 4 (Plasmodium falciparum (isolate 3D7)) (UniProt Q8IBS5); assay: PfCDPK4 kinase inhibitors, biochemical, TCAMS library (AID 1159588; cut-off not given, nearly all actives have IC50 up to about 0.91 µM); details: recombinant PfCDPK4, Kinase-Glo ATP depletion luminescence
Calcium-dependent protein kinase 4 (Plasmodium falciparum (isolate 3D7)), sequence (Q8IBS5 whole entry, looked up): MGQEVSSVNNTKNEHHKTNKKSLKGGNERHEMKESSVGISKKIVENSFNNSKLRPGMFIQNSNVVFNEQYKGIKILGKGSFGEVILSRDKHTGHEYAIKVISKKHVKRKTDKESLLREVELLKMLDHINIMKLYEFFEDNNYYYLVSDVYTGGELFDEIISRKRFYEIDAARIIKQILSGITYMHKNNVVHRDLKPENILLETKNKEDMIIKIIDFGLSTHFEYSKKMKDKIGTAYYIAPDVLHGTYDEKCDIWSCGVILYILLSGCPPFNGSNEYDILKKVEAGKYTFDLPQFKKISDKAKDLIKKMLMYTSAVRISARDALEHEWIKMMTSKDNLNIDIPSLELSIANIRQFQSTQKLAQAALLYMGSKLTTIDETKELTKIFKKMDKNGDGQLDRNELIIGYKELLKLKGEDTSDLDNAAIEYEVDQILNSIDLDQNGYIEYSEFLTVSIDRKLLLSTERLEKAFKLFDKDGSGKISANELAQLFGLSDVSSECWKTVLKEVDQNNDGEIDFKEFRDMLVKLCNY

Plasmodium falciparum protein kinase 6 (PK6, PF3D7_1337100), sequence (Q8IDW1 1-305): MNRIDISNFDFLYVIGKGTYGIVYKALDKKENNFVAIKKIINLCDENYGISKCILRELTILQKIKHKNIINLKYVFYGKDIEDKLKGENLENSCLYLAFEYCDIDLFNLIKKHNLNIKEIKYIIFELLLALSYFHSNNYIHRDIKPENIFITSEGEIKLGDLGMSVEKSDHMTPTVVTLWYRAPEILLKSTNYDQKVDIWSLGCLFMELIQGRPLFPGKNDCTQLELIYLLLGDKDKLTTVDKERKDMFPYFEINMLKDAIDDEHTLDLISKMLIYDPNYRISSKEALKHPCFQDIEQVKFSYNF
Calcium-dependent protein kinase 1 (Plasmodium falciparum (isolate 3D7)), sequence (P62344 whole entry, looked up): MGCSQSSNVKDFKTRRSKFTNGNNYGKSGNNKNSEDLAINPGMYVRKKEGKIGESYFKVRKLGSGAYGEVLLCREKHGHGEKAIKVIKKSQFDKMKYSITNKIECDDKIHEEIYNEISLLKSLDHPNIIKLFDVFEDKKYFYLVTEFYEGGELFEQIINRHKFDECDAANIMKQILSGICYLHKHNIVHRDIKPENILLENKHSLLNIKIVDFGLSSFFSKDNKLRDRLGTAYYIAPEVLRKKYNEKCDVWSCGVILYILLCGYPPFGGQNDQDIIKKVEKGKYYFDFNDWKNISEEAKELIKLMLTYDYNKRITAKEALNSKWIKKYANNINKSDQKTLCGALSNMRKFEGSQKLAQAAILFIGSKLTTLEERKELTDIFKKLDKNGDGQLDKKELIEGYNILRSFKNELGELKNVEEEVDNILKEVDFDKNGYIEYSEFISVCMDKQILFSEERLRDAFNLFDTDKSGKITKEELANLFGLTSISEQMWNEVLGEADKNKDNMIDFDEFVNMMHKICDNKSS
L-lactate dehydrogenase (Plasmodium falciparum (isolate CDC / Honduras)), sequence (Q27743 whole entry, looked up): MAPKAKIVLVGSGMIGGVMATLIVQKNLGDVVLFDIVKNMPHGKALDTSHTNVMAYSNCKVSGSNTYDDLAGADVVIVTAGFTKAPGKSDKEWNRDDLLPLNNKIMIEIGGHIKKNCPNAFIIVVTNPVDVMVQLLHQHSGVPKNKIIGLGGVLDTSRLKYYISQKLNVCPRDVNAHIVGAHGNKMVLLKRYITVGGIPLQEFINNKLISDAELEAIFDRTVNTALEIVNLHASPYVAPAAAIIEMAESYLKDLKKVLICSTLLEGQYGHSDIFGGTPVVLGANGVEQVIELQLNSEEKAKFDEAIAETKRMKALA
Protein kinase 7 (PK7), Plasmodium falciparum 3D7 (PF3D7_0213400), sequence (Q7YTF7 1-343): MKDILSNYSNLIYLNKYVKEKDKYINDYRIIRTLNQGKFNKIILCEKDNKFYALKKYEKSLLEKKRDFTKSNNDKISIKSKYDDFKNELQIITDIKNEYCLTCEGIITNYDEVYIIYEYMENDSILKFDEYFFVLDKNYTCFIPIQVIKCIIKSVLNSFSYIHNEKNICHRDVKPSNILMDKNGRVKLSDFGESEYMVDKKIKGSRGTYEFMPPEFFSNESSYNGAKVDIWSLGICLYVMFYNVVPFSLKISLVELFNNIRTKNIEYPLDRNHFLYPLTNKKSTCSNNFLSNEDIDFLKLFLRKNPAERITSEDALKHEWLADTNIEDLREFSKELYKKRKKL

O=C(Nc1ccc(Cl)cc1)c1ccc(CN2CCCN(Cc3ccccc3)CC2)cc1
inactive: growth inhibition [1] 2% | inhibition [2] 46% | inhibition [3] 1% | outcome [5] | outcome [6] | outcome [7] | outcome [8]
active: growth inhibition [4] 96%

c1ccc2oc(-c3cc4ccncc4cc3OC3CCNCC3)cc2c1
inactive: inhibition [2] 11% | inhibition [3] -3% | outcome [5] | outcome [6] | outcome [7] | outcome [8]
active: growth inhibition [1] 96% | growth inhibition [4] 100%

NC1CCN(Cc2cccc(-c3ccc(-c4nc5ccc(F)cc5[nH]4)cc3)c2)C1 (stereo not given)
active: growth inhibition [1] 99% | growth inhibition [4] 99%
inactive: inhibition [2] 24% | inhibition [3] -1% | outcome [5] | outcome [6] | outcome [7] | outcome [8]

O=C(N[C@H]1CCN(Cc2ccc(OCCN3CCNCC3)c(Br)c2)C1)c1ccc(Cl)c(Cl)c1
inactive: growth inhibition [1] 36% | inhibition [3] 5% | outcome [5] | outcome [6] | outcome [7] | outcome [8]
active: inhibition [2] 69% | growth inhibition [4] 101%

COc1ccc(-n2ccnc2SCC(=O)Nc2cc(Cl)ccc2OC)c(OC)c1
inactive: inhibition [2] -3% | inhibition [3] -8% | outcome [5] | outcome [6] | outcome [7] | outcome [8]
active: growth inhibition [1] 92% | growth inhibition [4] 96%

N#Cc1ccc2c(c1)CCN(CCC1CCC(NC(=O)c3cc4ccc(Cl)cc4[nH]3)CC1)C2 (stereo not given)
active: growth inhibition [4] 103%
inactive: growth inhibition [1] -2% | inhibition [2] 5% | inhibition [3] -3% | outcome [5] | outcome [6] | outcome [7] | outcome [8]

COc1ccc2[nH]cc(C3CCN(CCCCNC(=O)c4ccc(NC(=O)c5ccc(Cl)cc5)cc4)CC3)c2c1
inactive: growth inhibition [1] 16% | inhibition [2] 17% | inhibition [3] 3% | outcome [5] | outcome [6] | outcome [7] | outcome [8]
active: growth inhibition [4] 98%

Cc1sc(N2CCCCC2)nc1C(=O)Nc1ccc(F)cc1C(F)(F)F
inactive: growth inhibition [1] 35% | inhibition [2] -18% | inhibition [3] 2% | outcome [5] | outcome [6] | outcome [7] | outcome [8]
active: growth inhibition [4] 86%

CC(C)CNCc1cccc(-c2ccccc2CN(C(=O)NCCc2ccccc2)C2CCN(Cc3ccccc3)CC2)c1
inactive: inhibition [2] 42% | inhibition [3] -6% | outcome [5] | outcome [6] | outcome [7] | outcome [8]
active: growth inhibition [1] 82% | growth inhibition [4] 89%

CCOC(=O)c1cc(C(=O)NCCCCN2CCC(c3ccc4c(c3OC)CCCC4)CC2)ccc1-c1ccc(C(F)(F)F)cc1
active: growth inhibition [1] 60% | inhibition [2] 100% | growth inhibition [4] 101%
inactive: inhibition [3] -3% | outcome [5] | outcome [6] | outcome [7] | outcome [8]

COc1ccc(C(=O)N2CCC3(CC2)C(=O)N(CC(=O)NCC2CCCCC2)CN3c2ccccc2)cc1
inactive: inhibition [2] 18% | inhibition [3] 3% | outcome [5] | outcome [6] | outcome [7] | outcome [8]
active: growth inhibition [1] 99% | growth inhibition [4] 100%

COc1cc(CNC[C@@H](O)[C@H](Cc2ccccc2)NC(=O)c2cc(C3CCCC3)cc(N3CCCC3=O)c2)cc(OC)c1
inactive: inhibition [2] 16% | inhibition [3] 6% | outcome [5] | outcome [6] | outcome [7] | outcome [8]
active: growth inhibition [1] 76% | growth inhibition [4] 97%

Cn1ncc2c3c(CCN4CCC(NCc5ccc6c(c5)NC(=O)CO6)CC4)c(Cl)cnc3ccc21
active: growth inhibition [1] 92% | growth inhibition [4] 101%
inactive: inhibition [2] 18% | inhibition [3] -2% | outcome [5] | outcome [6] | outcome [7] | outcome [8]

Cc1cc2c(NC(=O)NC3CCN(Cc4ccc(Cl)c(Cl)c4)CC3)cccc2cn1
inactive: growth inhibition [1] 41% | inhibition [2] 11% | inhibition [3] -2% | outcome [5] | outcome [6] | outcome [7] | outcome [8]
active: growth inhibition [4] 100%

COc1ccc2c(NN=Cc3cccnc3)cc(C)nc2c1
inactive: growth inhibition [1] 12% | inhibition [2] -4% | inhibition [3] -2% | outcome [5] | outcome [6] | outcome [7] | outcome [8]
active: growth inhibition [4] 85%

Nc1c(I)cc(C(=O)Nc2ccc3nc4c(c(N)c3c2)CCCC4)cc1I
active: growth inhibition [1] 99% | growth inhibition [4] 100%
inactive: inhibition [2] 40% | inhibition [3] 2% | outcome [5] | outcome [6] | outcome [7] | outcome [8]

C#CC(C)(CO)N1CCCC1 (stereo not given)
inactive: growth inhibition [1] 1% | inhibition [2] 10% | inhibition [3] -4% | outcome [5] | outcome [6] | outcome [7] | outcome [8]
active: growth inhibition [4] 95%

Nc1nc(N)c2c(ccc3c2ccn3Cc2cc3c(cc2Cl)OCO3)n1
active: growth inhibition [1] 94% | inhibition [2] 58% | growth inhibition [4] 95%
inactive: inhibition [3] -5% | outcome [5] | outcome [6] | outcome [7] | outcome [8]

COc1ccc2nc3cc(Cl)ccc3c(NCCc3ccccc3)c2c1
active: growth inhibition [1] 82% | growth inhibition [4] 94%
inactive: inhibition [2] -1% | inhibition [3] 8% | outcome [5] | outcome [6] | outcome [7] | outcome [8]

c1ccc(CN2CCC(NCc3ccccc3-c3cccc(CNCc4ccc5c(c4)OCO5)c3)CC2)cc1
active: growth inhibition [1] 69% | growth inhibition [4] 102%
inactive: inhibition [2] 37% | inhibition [3] 4% | outcome [5] | outcome [6] | outcome [7] | outcome [8]
